# From PubChem BioAssay (EPA / NIEHS)
# Inconclusive results are not listed. Activity calls are given as the source filed them. The calls were made as follows, unless noted: active = hit-call score of the fitted dose curve at least 0.9, where 1 is the maximum; inconclusive = response in the unintended direction; inactive = score below 0.9.
# Key:
# [1] = biological target: human Peripheral-type Benzodiazepine Receptor (PBR), TSPO (gene 706) (UniProt P30536); test: NVS_MP_hPBR: NovaScreen (NVS) Membrane Protein Assay for human Peripheral-type Benzodiazepine Receptor (PBR) (AID 2283331);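 also: hits reduce radioligand binding relative to DMSO baseline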
# Outline: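 Human colonic cell membranes were incubated with test chemical for 1 hour; radioligand binding was measured by filter-based scintillation counting. Primary screen ran in duplicate at 25 uM, with actives followed in concentration series; loss of signal versus DMSO baseline.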
# [2] = biological target: human Androgen Receptor (AR), AR (gene 367) (UniProt P10275); test: NVS_NR_hAR: NovaScreen (NVS) Nuclear Receptor Binding Assay for human Androgen Receptor (AR) (AID 2283332)
# Outline: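 Actives from a duplicate 25 uM single-point screen went on to concentration series. Read-out after 20 h was scintillation counting of displaced radioligand in LnCAP extract, with DMSO as baseline.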
# [3] = biological target: rat Peripheral-type Benzodiazepine Receptor (PBR), Tspo (gene 24230) (UniProt P16257); test: NVS_MP_rPBR: NovaScreen (NVS) Membrane Protein Assay for rat Peripheral-type Benzodiazepine Receptor (PBR) (AID 2283335)
# Outline: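 Radioligand displacement, rat kidney membrane prep, 1 h exposure, filter-based scintillation read; DMSO baseline, loss-of-signal scored. Primary screen at 25 uM in duplicate, actives followed up in concentration series.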
# [4] = NVS_IC_rCaBTZCHL: NovaScreen (NVS) Ion Channel Assay for Calcium Channel, Type L, Benzothiazepine Site (CaBTZCHL) (AID 2283337)
# Outline: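 Competitive displacement of a site-specific radioligand from rat cortex membranes, measured as signal loss against DMSO baseline by filter radiodetection after 1.5 h. Single-point 25 uM primary screen.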
# [5] = biological target: rat Oxytocin Receptor (OXT), Oxtr (gene 25342) (UniProt P70536); test: NVS_GPCR_rOXT: NovaScreen (NVS) G Protein-Coupled Receptor Assay for rat Oxytocin Receptor (OXT) (AID 2283330)
# Experimental: NVS_GPCR_rOXT is a biochemical, single-readout assay that uses extracted gene-proteins from Rat uterine membranes in a tissue-based cell-free assay. Measurements were taken 1 hour after chemical dosing in a 48-well plate.NVS_GPCR_rOXT is one of one assay component(s) measured or calculated from the NVS_GPCR_rOXT assay. It is designed to make measurements of radioligand binding, a form of binding reporter, as detected with scintillation counting signals by Filter-based radiodetection technology.Data from the assay component NVS_GPCR_rOXT was analyzed into 1 assay endpoint. This assay endpoint, NVS_GPCR_rOXT, was analyzed in the positive analysis fitting direction relative to DMSO as the negative control and baseline of activity. […] Furthermore, this assay endpoint can be referred to as a primary readout, because the performed assay has only produced 1 assay endpoint. […]
# Binding assays used specific radioligands (tritiated, iodinated) with non-radioactive competitive displacement ligands in agonist or antagonist protocols (as indicated) and various reference compounds and inhibitors to titrate specific binding to receptors and transporters. Most enzyme assays (CYPs, kinases, phosphatases, proteases, HDACs) used recombinant protein and specific substrates (fluorescence mostly, some colorimetric and radioactive) and inhibitors, followed by a biochemical separation of substrate and product. […]
# [6] = biological target: Voltage-gated inwardly rectifying potassium channel KCNH2 (Homo sapiens) (UniProt Q12809); test: NVS_IC_hKhERGCh: NovaScreen (NVS) Ion Channel Assay for human Potassium Channel ERG (KhERGCh) (AID 2283333)
# Outline: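 Cell-free radioligand competition binding on hERG protein extracted from CHO cells, read by filter-based scintillation counting 0.75 h after dosing. Primary screen at 25 uM in duplicate, actives followed in concentration series. Signal loss fitted versus DMSO.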
# [7] = biological target: rat Gamma-Aminobutyric Acid Type A Receptor BDZ, alpha 6 site (GABARa6), Gabra6 (gene 29708) (UniProt P30191); test: NVS_LGIC_rGABARa6: NovaScreen (NVS) Ligand-Gated Ion Channel Assay for rat Gamma-Aminobutyric Acid Type A Receptor BDZ, alpha 6 site (GABARa6) (AID 2283339)
# Outline: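 Rat cerebellar membranes; radioligand binding, filtration and scintillation counting, read 1 h after dosing. Single-concentration duplicate screen at 25 uM, then concentration-response up to 50 uM for actives; loss of signal fitted versus DMSO baseline.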
# [8] = biological target: Glutamate receptor ionotropic, kainate 1 (Rattus norvegicus) (UniProt P22756); test: NVS_IC_rKAR: NovaScreen (NVS) Ion Channel Assay for rat Kainic Acid Receptors (KAR) (AID 2283334; active = hit-call score of the fitted dose curve at least 0.9, where 1 is the maximum; inactive = score below 0.9)
# Outline: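 Radioligand displacement binding using rat forebrain membranes, 1 h incubation, filter-based scintillation counting. Screened in duplicate at 25 uM, with actives retested in concentration-response up to 50 uM; fitted against DMSO.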
# rat Peripheral-type Benzodiazepine Receptor (PBR), Tspo (gene 24230), sequence (P16257 whole entry, looked up): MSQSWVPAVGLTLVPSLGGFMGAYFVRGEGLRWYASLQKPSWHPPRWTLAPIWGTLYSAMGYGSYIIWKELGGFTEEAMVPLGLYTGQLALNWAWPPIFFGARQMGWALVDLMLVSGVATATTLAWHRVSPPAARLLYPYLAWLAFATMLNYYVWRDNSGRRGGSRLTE
# human Androgen Receptor (AR), AR (gene 367), sequence (P10275 whole entry, looked up): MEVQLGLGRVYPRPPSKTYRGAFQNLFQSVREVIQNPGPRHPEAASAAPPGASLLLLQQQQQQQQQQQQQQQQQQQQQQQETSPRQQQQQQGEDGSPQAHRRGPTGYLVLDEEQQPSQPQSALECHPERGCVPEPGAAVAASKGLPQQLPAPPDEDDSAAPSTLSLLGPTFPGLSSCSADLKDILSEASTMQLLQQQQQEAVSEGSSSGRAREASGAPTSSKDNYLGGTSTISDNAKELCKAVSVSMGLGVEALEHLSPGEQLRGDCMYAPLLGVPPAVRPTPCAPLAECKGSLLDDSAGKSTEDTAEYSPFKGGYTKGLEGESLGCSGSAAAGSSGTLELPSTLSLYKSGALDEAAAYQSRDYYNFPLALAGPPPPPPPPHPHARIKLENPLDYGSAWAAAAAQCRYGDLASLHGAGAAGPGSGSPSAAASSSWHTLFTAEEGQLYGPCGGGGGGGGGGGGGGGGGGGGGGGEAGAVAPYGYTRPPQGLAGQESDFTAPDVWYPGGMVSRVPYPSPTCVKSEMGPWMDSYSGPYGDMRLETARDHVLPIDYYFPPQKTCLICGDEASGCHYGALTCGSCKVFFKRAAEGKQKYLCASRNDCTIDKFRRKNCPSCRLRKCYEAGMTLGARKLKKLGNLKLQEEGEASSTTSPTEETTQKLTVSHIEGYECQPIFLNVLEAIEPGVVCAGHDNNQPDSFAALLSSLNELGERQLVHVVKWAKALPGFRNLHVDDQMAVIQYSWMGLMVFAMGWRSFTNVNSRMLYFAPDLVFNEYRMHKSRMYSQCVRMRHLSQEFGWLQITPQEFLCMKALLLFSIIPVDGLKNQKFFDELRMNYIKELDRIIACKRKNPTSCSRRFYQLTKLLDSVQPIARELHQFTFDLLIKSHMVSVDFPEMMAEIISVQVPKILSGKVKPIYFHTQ
# Voltage-gated inwardly rectifying potassium channel KCNH2 (Homo sapiens), sequence (Q12809 whole entry, looked up): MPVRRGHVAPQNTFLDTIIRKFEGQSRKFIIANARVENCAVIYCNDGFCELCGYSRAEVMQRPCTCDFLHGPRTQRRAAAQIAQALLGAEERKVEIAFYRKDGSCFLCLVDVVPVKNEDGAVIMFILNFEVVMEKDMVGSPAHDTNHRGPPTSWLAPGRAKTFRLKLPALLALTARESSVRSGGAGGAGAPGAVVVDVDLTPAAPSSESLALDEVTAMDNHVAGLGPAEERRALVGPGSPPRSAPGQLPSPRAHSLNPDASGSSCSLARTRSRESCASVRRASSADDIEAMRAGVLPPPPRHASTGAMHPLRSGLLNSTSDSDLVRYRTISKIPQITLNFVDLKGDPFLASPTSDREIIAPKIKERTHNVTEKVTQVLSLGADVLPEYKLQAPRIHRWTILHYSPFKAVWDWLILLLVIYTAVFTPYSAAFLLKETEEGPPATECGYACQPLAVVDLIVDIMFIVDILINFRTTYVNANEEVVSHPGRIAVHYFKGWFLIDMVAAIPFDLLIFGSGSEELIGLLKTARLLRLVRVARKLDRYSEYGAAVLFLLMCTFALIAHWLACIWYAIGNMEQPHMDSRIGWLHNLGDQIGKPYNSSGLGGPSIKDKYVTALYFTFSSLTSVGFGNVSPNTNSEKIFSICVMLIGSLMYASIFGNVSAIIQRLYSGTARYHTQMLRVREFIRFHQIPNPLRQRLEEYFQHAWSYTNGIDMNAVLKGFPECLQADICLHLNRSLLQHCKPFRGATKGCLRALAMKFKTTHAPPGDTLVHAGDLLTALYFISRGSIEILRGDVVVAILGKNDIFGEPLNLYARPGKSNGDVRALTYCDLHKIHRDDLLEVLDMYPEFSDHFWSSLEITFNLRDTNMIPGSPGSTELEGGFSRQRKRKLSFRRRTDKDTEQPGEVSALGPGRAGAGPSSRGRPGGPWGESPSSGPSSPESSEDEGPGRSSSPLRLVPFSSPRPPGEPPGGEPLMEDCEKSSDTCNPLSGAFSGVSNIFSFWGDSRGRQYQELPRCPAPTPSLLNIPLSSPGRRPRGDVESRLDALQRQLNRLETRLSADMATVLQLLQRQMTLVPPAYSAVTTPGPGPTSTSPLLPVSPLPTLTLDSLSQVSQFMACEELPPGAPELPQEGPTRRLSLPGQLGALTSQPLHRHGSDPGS
# human Peripheral-type Benzodiazepine Receptor (PBR), TSPO (gene 706), sequence (P30536 whole entry, looked up): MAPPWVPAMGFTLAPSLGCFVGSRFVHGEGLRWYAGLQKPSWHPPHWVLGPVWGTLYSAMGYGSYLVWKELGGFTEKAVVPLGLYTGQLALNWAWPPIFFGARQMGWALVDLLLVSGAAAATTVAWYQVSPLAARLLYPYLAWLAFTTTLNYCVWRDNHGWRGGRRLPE
# rat Oxytocin Receptor (OXT), Oxtr (gene 25342), sequence (P70536 whole entry, looked up): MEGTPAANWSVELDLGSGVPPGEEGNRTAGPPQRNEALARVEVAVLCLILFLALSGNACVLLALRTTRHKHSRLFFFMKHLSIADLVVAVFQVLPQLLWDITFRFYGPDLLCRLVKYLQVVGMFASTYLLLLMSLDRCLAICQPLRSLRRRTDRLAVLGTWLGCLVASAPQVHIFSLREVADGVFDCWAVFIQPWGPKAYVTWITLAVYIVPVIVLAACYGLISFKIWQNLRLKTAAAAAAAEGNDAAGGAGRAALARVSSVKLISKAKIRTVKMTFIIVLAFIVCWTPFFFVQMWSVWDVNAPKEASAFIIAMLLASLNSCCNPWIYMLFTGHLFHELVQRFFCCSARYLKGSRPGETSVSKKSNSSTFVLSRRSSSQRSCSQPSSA
# Glutamate receptor ionotropic, kainate 1 (Rattus norvegicus), sequence (P22756 whole entry, looked up): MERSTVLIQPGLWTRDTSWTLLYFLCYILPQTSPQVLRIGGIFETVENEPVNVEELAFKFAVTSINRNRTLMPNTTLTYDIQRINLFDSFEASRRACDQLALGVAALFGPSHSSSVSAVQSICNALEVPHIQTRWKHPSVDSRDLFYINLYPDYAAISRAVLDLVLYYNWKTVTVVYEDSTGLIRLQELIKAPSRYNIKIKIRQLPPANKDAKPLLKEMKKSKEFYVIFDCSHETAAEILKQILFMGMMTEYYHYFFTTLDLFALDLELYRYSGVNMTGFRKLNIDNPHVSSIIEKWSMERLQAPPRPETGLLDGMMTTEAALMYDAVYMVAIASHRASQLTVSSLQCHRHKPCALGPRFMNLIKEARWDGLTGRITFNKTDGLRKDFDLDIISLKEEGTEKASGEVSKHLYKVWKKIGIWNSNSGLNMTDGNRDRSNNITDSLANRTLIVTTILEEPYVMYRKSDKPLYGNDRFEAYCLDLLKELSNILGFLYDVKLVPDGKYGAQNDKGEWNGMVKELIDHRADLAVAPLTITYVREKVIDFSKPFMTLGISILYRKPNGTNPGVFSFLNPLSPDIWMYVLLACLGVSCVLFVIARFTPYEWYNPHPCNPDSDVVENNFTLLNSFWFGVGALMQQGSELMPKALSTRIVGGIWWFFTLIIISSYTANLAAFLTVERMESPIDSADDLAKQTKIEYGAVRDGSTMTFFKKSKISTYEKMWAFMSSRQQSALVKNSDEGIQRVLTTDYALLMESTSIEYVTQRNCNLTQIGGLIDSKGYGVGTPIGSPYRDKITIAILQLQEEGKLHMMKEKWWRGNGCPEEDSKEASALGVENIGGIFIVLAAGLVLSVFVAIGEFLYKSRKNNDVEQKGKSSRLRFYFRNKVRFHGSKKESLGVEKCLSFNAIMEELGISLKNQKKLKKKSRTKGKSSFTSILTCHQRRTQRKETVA
# rat Gamma-Aminobutyric Acid Type A Receptor BDZ, alpha 6 site (GABARa6), Gabra6 (gene 29708), sequence (P30191 whole entry, looked up): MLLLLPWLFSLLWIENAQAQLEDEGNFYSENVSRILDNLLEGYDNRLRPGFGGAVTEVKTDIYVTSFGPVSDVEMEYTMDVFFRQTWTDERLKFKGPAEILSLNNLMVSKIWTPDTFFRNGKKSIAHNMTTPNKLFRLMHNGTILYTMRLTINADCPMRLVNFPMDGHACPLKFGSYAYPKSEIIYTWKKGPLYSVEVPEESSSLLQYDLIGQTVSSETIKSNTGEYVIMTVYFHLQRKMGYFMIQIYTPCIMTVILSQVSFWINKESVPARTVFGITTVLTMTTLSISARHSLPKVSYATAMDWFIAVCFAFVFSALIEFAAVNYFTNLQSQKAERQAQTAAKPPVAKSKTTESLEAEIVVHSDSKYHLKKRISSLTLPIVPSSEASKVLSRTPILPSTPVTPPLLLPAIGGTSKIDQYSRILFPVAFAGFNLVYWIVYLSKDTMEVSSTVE
structure (smiles),measurement,setting,value
S=C1NCCN1,outcome,[1],inactive
CCOP(=O)(OCC)Oc1cc(C)nc(C(C)C)n1,outcome,[1],inactive
CCCSP(=O)(OCC)SCCC,AC50,[1],17.7 µM (active)
same,outcome,[2],inactive
same,AC50,[3],11.5 µM (active)
COc1ccc(C(=CC(=O)N2CCOCC2)c2ccc(Cl)cc2)cc1OC,outcome,[1],inactive
same,AC50,[2],1.79 µM (active)
same,outcome,[3],inactive
same,outcome,[4],inactive
CC(C1CC1)C(O)(Cn1cncn1)c1ccc(Cl)cc1 (stereo not given),outcome,[1],inactive
CNc1cnn(-c2cccc(C(F)(F)F)c2)c(=O)c1Cl,outcome,[5],inactive
same,AC50,[1],5.75 µM (active)
same,AC50,[3],4.99 µM (active)
C#CCC1=C(C)C(OC(=O)C2C(C=C(C)C)C2(C)C)CC1=O (stereo not given),outcome,[1],inactive
same,AC50,[3],20 µM (active)
CCCCN(CC)c1c([N+](=O)[O-])cc(C(F)(F)F)cc1[N+](=O)[O-],outcome,[1],inactive
same,outcome,[3],inactive
CCCOCC(=Nc1ccc(Cl)cc1C(F)(F)F)n1ccnc1,AC50,[1],8.63 µM (active)
same,outcome,[6],inactive
same,AC50,[3],0.807 µM (active)
same,outcome,[4],inactive
Nc1c(Cl)cc([N+](=O)[O-])cc1Cl,outcome,[1],inactive
C=C(C)[C@H]1Cc2c(ccc3c2O[C@@H]2COc4cc(OC)c(OC)cc4[C@@H]2C3=O)O1,outcome,[1],inactive
same,outcome,[2],inactive
same,AC50,[3],4.23 µM (active)
CCOP(=S)(OCC)Oc1cc(C)nc(C(C)C)n1,outcome,[1],inactive
same,AC50,[3],1.3 µM (active)
CNC(=O)ON=C(C)SC,outcome,[1],inactive
CCc1cccc(CC)c1N(COC)C(=O)CCl,AC50,[1],11.1 µM (active)
same,AC50,[3],5.18 µM (active)
CC(C)[C@H](C(=O)O[C@H](C#N)c1cccc(Oc2ccccc2)c1)c1ccc(Cl)cc1,outcome,[1],inactive
FC(F)C(F)(F)OCC(Cn1cncn1)c1ccc(Cl)cc1Cl (stereo not given),AC50,[1],19.4 µM (active)
same,AC50,[6],19.9 µM (active)
same,AC50,[3],5.37 µM (active)
same,AC50,[4],7.26 µM (active)
same,outcome,[7],inactive
CSc1nnc(C(C)(C)C)c(=O)n1N,outcome,[5],inactive
same,outcome,[4],inactive
COP(=O)(NC(C)=O)SC (stereo not given),outcome,[1],inactive
same,outcome,[8],inactive
CCC(=O)Nc1ccc(Cl)c(Cl)c1,AC50,[1],15.6 µM (active)
same,AC50,[2],8.41 µM (active)
same,AC50,[3],9.5 µM (active)
CCCCOC(=O)c1ccccc1C(=O)O,outcome,[1],inactive
C[Si](Cn1cncn1)(c1ccc(F)cc1)c1ccc(F)cc1,AC50,[1],25 µM (active)
same,outcome,[3],inactive
CC(C)=CC1C(C(=O)OCN2C(=O)C3=C(CCCC3)C2=O)C1(C)C (stereo not given),AC50,[1],13.5 µM (active)
same,outcome,[3],inactive
CCCCSP(=O)(SCCCC)SCCCC,AC50,[1],17.9 µM (active)
same,outcome,[6],inactive
same,AC50,[3],3.75 µM (active)
CCOC(=O)CC(SP(=O)(OC)OC)C(=O)OCC (stereo not given),outcome,[1],inactive
same,AC50,[3],19.7 µM (active)
CCOP(=S)(Oc1cnc(C(C)(C)C)nc1)OC(C)C (stereo not given),outcome,[1],inactive
same,outcome,[3],inactive
CNC(=O)ON=C(SC)C(=O)N(C)C,outcome,[1],inactive
same,outcome,[3],inactive
CC[C@H](C)[C@H]1O[C@]2(C=C[C@@H]1C)C[C@@H]1C[C@@H](C/C=C(\C)[C@@H](O[C@H]3C[C@H](OC)[C@@H](O[C@H]4C[C@H](OC)[C@@H](NC)[C@H](C)O4)[C@H](C)O3)[C@@H](C)/C=C/C=C3\CO[C@@H]4[C@H](O)C(C)=C[C@@H](C(=O)O1)[C@]34O)O2,AC50,[6],0.00229 µM (active)
same,AC50,[4],10 µM (active)
O=[N+]([O-])c1cc(C(F)(F)F)c(Cl)c([N+](=O)[O-])c1Nc1ncc(C(F)(F)F)cc1Cl,outcome,[6],inactive
CN(C)[C@@H]1C(=O)C(C(N)=O)=C(O)[C@@]2(O)C(=O)C3=C(O)c4c(O)cccc4[C@@](C)(O)[C@H]3[C@H](O)[C@@H]12,AC50,[1],12.9 µM (active)
same,outcome,[3],inactive
C#CC(C)(C)NC(=O)c1cc(Cl)cc(Cl)c1,AC50,[1],1.47 µM (active)
same,AC50,[3],0.19 µM (active)
CC(COc1ccc(Oc2ccccc2)cc1)Oc1ccccn1 (stereo not given),outcome,[1],inactive
same,outcome,[3],inactive
CCC(CC)Nc1c([N+](=O)[O-])cc(C)c(C)c1[N+](=O)[O-],outcome,[1],inactive
same,outcome,[3],inactive
CCOP(=S)(OCC)Oc1ccc([N+](=O)[O-])cc1,outcome,[1],inactive
same,AC50,[3],3.61 µM (active)
CON=C(C(=O)OC)c1ccccc1CON=C(C)c1cccc(C(F)(F)F)c1,AC50,[1],1.06 µM (active)
same,AC50,[3],0.612 µM (active)
CC(C)N(C(=O)SCC(Cl)=C(Cl)Cl)C(C)C,AC50,[3],45.6 µM (active)
CCCSP(=O)(OCC)Oc1ccc(Br)cc1Cl (stereo not given),AC50,[1],3.16 µM (active)
same,AC50,[3],0.28 µM (active)
CCOP(=S)(OCC)Oc1ccc2c(C)c(Cl)c(=O)oc2c1,AC50,[1],3.86 µM (active)
same,AC50,[3],0.541 µM (active)
CSc1nc(NC(C)C)nc(NC(C)C)n1,AC50,[6],6.4 µM (active)
CC1(C(=O)Nc2ccc(O)c(Cl)c2Cl)CCCCC1,AC50,[1],1.78 µM (active)
same,AC50,[3],0.47 µM (active)
